# Shown are actives, neighbours in structure and some others; about 2.1% of the full set was active somewhere.
# Abeta yeast res – A-beta toxicity reversal in yeast. 0.063% of 410,000 active. AID 1347071. Potency, µM (top dose mostly 46.1 µM), actives largely listed as activators. yeast expressing A-beta42, growth rescue, OD600, 48 h; response scale: 0% DMSO, 100% iron-clioquinol control; note: nearly all actives have a fitted effect of over 55% in size
#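 Growth rescue measured by 600 nm absorbance after 48 h yeast culture at 30 C with compound. Values normalized between DMSO and an equimolar ferric chloride plus clioquinol control.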
# FUS yeast rescue – suppressors of FUS proteinopathy in yeast. AID 1347120. 0.24% of 390,000 active. Potency, µM (titrated, usually from 76.6 µM), most hits filed as activators. S. cerevisiae FUS-expressing, growth rescue, OD600, 24 h;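 note: plate controls were DMSO vehicle for no effect and reference control for full effect; nearly all actives have a fitted effect of over 55% in size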
#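 Absorbance at 600 nm, taken 24hr after compound addition, measured rescue of FUS-yeast growth at 30C. Induction used 2% galactose with seeding at OD 0.005. Controls: CP55940 from 92uM final, DMSO only.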
# aSyn yeast inh – rescues yeast growth from alpha-synuclein toxicity | Yeast expressing alpha-synuclein, growth rescue, BacTiter-Glo, 24 h | Potency, µM (doses to about 46.1 µM), without a hit: at the top dose growth rescue (activation), hits mostly activators | 0.14% of 370,000 active | AID 652106; note: % of control where 0% means no effect; nearly all actives have a fitted effect of over 65% in size
#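 Screening used galactose-induced yeast with toxic alpha-synuclein levels, exposed to compound for 24 hr at 30 deg C. Cell growth, read with BacTiter-Glo luminescence, gave the measured signal.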
# TDP-43 yeast inh – inhibitors of TDP-43 toxicity in yeast; Potency, µM (series often up to 46.1 µM), for inactives: top-dose growth rescue (activation), hits mostly activators; 1.8% of 410,000 active; AID 652104; TDP-43 expressing yeast growth rescue, BacTiter-Glo, 24 h; note: % of control where 0% means no effect; nearly all actives have a fitted effect of over 50% in size
#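 Yeast cells expressing TDP-43 under galactose induction are exposed to compounds for 24 hr at 30 deg C. BacTiter-Glo luminescence measures growth, so protective compounds score as activators.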
# * marks the source's active call; other numbers are inactive results; i = inactive; ? = inconclusive; / = not tested or not shown; [ ] = remark or other dose. Calls come from the whole dose curve; as a rule, active = well fitted curve in the direction sought with a large enough effect; inconclusive = small, poorly fitted or top-dose-only effect, or another doubt; inactive = no such curve, though single readings can be large; an effect the other way counts as inactive or inconclusive. Potency is the fitted concentration of half-maximal effect.
SMILES,Abeta yeast res,FUS yeast rescue,aSyn yeast inh,TDP-43 yeast inh
O=C(/C=C/c1ccc(Cl)cc1Cl)c1nc2ccccc2[nH]1,i,i,25.4%,11.2µM*
C=CCn1c(C)cc(C(=O)CSc2nc3ccccc3c(=O)[nH]2)c1C,i,i,2.0%,10µM*
O=C(Nc1cccc(S(=O)(=O)N2CCCCC2)c1)[C@@H]1CCCN1S(=O)(=O)c1ccccc1C(F)(F)F,i,25.1µM*,-0.1%,-21.5%
Cc1ccc(S(=O)(=O)C(CNC(=O)c2ccc(C(F)(F)F)cc2)c2ccco2)cc1 (centres undefined),i,?,/,-21.8%
Cc1cccc2sc(NC(=O)C3CC3)nc12,i,i,-22.7%,11.2µM*
CCOc1ccc2nc(N(Cc3cccnc3)C(=O)c3ccc4c(c3)OCCO4)sc2c1,i,i,/,25.6%
CC1(c2nnnn2-c2ccc3ccccc3c2)CSCC(=O)N1C1CC1 (centres undefined),/,i,/,/
C=Cc1ccc(Cn2nc(-c3ccccc3)ccc2=O)cc1,i,?,?,11.2µM*
O=C(Oc1ccc(Cl)c2cccnc12)c1ccco1,i,i,10.5%,31.6µM*
CCOc1ccc(NC(=S)NC(=O)c2c(Br)cnn2C)c([N+](=O)[O-])c1,i,i,-4.4%,15.8µM*
CC(C)NC(=S)N/N=C/c1cccs1,?,i,-7.5%,9.5%
Cc1ccc(C(=O)N2CCN(S(=O)(=O)c3cc(Br)ccc3Br)CC2)o1,i,i,-32.8%,20µM*
COc1ccccc1-c1cc(NC=O)c2ncc(-c3cccc(C(F)(F)F)c3)n2c1,i,i,13.8%,22.4µM*
Cc1ccccc1-c1ncnn1-c1sc2c(c1C#N)CCCCC2,i,i,/,0.0%
COc1cccc(-n2ccnc2SCC(=O)Nc2cccc3ccccc23)c1,i,?,/,15.8µM*
CC(C)(C)C(=O)OCc1ccc(C2=CC(=O)CC(C)(C)C2=O)cc1,i,i,-0.6%,0.0%
COC(=O)[C@]12C[C@H](CC(=O)N3CCC(c4ccccc4)CC3)C(=O)N(Cc3ccccc3)C1=C[C@H](COCc1ccccc1)O[C@@H]2C,/,12.6µM*,/,/
CCC(Oc1ccccc1F)C(=O)N1CCC(c2nc3ccccc3s2)CC1 (centres undefined),i,i,/,25.1µM*
CCCCC(=O)NS(=O)(=O)c1ccc(NS(C)(=O)=O)cc1,i,i,2.3%,0.4%
COc1cc(C(O)c2nc(-c3cccc(F)c3)cs2)ccc1F (centres undefined),i,i,?,15.8µM*
COC(=O)C1=C(C)N(CCc2cc(OC)c(OC)c(OC)c2)C(=O)N[C@H]1c1ccccc1,i,i,0.0%,23.9%
CC(Oc1cc2oc(=O)cc(-c3ccccc3)c2cc1Cl)C(=O)NCC1CCC(C(=O)O)CC1 (centres undefined),i,i,-11.8%,19.2%
COC(=O)N/N=C/c1ccc(-c2ccc(Cl)cc2Cl)o1,i,i,5.5%,0.7%
Cn1cc(C(=O)CCl)c2ccccc21,i,i,-22.5%,15.8µM*
Cc1ccccc1OCCC(=O)Nc1cc(S(=O)(=O)N2CCOCC2)ccc1OC(C)C,i,i,6.3%,-6.0%
SMILES,Abeta yeast res,FUS yeast rescue,aSyn yeast inh,TDP-43 yeast inh
CCOc1ccc(S(=O)(=O)Nc2nc3ccccc3nc2Cl)cc1,i,i,0.7%,22.4µM*
CCc1nnc(NC(=O)c2ccc(S(=O)(=O)N3CCCC(C)C3)cc2)o1 (centres undefined),?,i,22.4µM*,?
Cc1cc(CN(C)C(=O)c2ccc3nc(Cc4ccccc4F)oc3c2)on1,i,i,0.7%,10.7%
O=C(COC(=O)c1ccccc1)Nc1ccccc1Br,i,i,-0.3%,1.4%
COc1cccc(/C=C2\SC(N3CCC(C)CC3)=NC2=O)c1OC,i,i,1.4%,?
O=C(CCCCl)NC(=S)Nc1cc(C(F)(F)F)ccc1N1CCOCC1,?,i,0.0%,12.6µM*
Nc1cccc(NP(=O)(c2ccccc2)c2ccccc2)c1,i,i,0.8%,3.5%
COC(=O)[C@]12C[C@H](CC(=O)N3CCCCC3)C(=O)N(Cc3ccccc3)C1=C[C@H](COCc1ccccc1)O[C@@H]2C,/,i,/,/
S=C(NCCc1ccc(Cl)cc1)NC1CCCC1,10µM*,i,-13.8%,20.6%
O=C(CN(Cc1ccc(F)cc1)C(=O)CNS(=O)(=O)c1ccc(Cl)cc1)NCC1CCCO1 (centres undefined),i,i,-1.3%,4.5%
COc1ccc(Nc2nc(-c3ccc(OC)cc3)cs2)cc1,i,i,-1.6%,4.5%
CNc1ncc(C(=O)c2ccc(Cl)cc2)s1,i,i,-2.9%,10µM*
COc1ccc(CN(C(=O)Nc2cc(C)ccc2C)C2CCN(C(C)=O)CC2)cc1,i,i,/,1.7%
CCN(CC)S(=O)(=O)c1cc(C(=O)Nc2cccnc2Cl)ccc1Cl,i,i,4.1%,8.7%
Cc1cccc(NC(=S)NCCc2ccccc2)c1C,i,i,-2.3%,17.8µM*
CCc1ccc(NC(=O)CSc2nnc(CNC(=O)c3ccco3)o2)cc1,i,i,2.2%,6.0%
COCCNc1nc(Oc2cccc3ccccc23)c2sccc2n1,i,i,17.9%,15.8µM*
CCN1C(=O)[C@H]2[C@@H](c3ccc(C)cc3)N3C(=O)N(c4cccc(Br)c4)C(=O)[C@@]3(Cc3ccccc3)[C@H]2C1=O,i,35.5µM*,-2.2%,-10.3%
CCOC(=O)c1[nH]c(C)c(C(=O)N2CCc3c([nH]c4ccccc34)C2c2ccccn2)c1C (centres undefined),i,i,4.3%,16.6%
Cc1ccc(C(=O)O/N=C(\N)c2ccc(Br)cc2)cc1,i,/,-23.9%,3.98µM*
O=C(CSC1CC(=O)N(CCc2ccccc2)C1=O)Nc1cccc(Cl)c1 (centres undefined),i,i,13.2%,17.8µM*
Cc1cc2nccc(-c3ccc(Cl)cc3Cl)n2n1,i,i,4.0%,?
CCOC(=O)c1ccccc1NC(=O)COC(=O)CSc1ccccc1,i,i,-13.5%,-4.3%
Cc1ccc2nc(-c3ccc(F)cc3)c(CC3CCCCC3)n2c1,i,i,12.5%,18.8%
CCOc1ccc(NC(=O)Cc2ccc(-n3c(C)nc4cccnc43)cc2)cc1,i,i,/,1.5%
CC1(C)Cc2c(C#N)c(NCCCO)nc(-c3ccccc3)c2CO1,i,i,2.8%,12.6µM*
O=c1[nH]c(-c2ccccc2)c(-c2ccccc2)o1,i,i,14.6%,7.6%
O=C(/C=C/c1cn(-c2ccccc2)nc1-c1cccnc1)c1ccco1,i,i,5.2%,12.6µM*
